The results in this text go back to ChEMBL document CHEMBL5606460, “ASAP - DENV-2 NS2B-NS3 protease fluorescence single point” (2024).

Screen size: about 2,000 compounds; about 110 (5.5%) showed an effect of 50% or more. This excerpt belongs to a sample that is enriched for strong results.

This assay has as its target Genome polyprotein (dengue virus type 2) (UniProt P29990).
Setting [1] is: Thailand/16681/1984, Concentration 25.0 uM, Number of replicates 1.0.

On to `CNC(=O)c1cc(Cl)c(OC)cc1NS(=O)(=O)c1ccc(Oc2ccccc2Cl)cc1`, for which the inhibition – broadly, the change of the read-out against control, counted positive when it falls – reads like this: (Thailand/16681/1984, Concentration 49.5 uM, Number of replicates 2.0, Standard deviation 1.7443589304782063 %) 79.2%; (Thailand/16681/1984, Concentration 99.01 uM, Number of replicates 2.0, Standard deviation 0.14348540542006383 %) 98.5%; (Thailand/16681/1984, Concentration 198.0 uM, Number of replicates 2.0, Standard deviation 0.05118043543332502 %) 99.3%.

Take `CNC(=O)c1nccnc1NS(=O)(=O)c1ccc(Oc2ccccc2Cl)cc1`: the inhibition (Thailand/16681/1984, Concentration 49.5 uM, Number of replicates 2.0, Standard deviation 1.5095148361141704 %) came to 0.146%; the inhibition (Thailand/16681/1984, Concentration 99.01 uM, Number of replicates 2.0, Standard deviation 1.499470483470751 %) came to 2.7%; the inhibition (Thailand/16681/1984, Concentration 198.0 uM, Number of replicates 2.0, Standard deviation 0.45486328764545614 %) is 7.74%.

With `CNC(=O)c1cc(Cl)cc(OC)c1NS(=O)(=O)c1ccc(Oc2ccccc2Cl)cc1`, the inhibition runs as follows: (Thailand/16681/1984, Concentration 49.5 uM, Number of replicates 2.0, Standard deviation 0.8103097460864452 %) 1.45%; (Thailand/16681/1984, Concentration 99.01 uM, Number of replicates 2.0, Standard deviation 1.6946405270728757 %) 1.53%; (Thailand/16681/1984, Concentration 198.0 uM, Number of replicates 2.0, Standard deviation 1.1024722794831296 %) -0.559%.

As for `Cc1cc(NS(=O)(=O)c2ccc(Oc3ccccc3Cl)cc2)c(C(=O)NCC(F)(F)F)cc1F`, the inhibition (Thailand/16681/1984, Concentration 49.5 uM, Number of replicates 2.0, Standard deviation 0.004288863304468577 %) worked out at 80.7%; the inhibition (Thailand/16681/1984, Concentration 99.01 uM, Number of replicates 2.0, Standard deviation 0.05387243894141284 %) came out at 85%; the inhibition (Thailand/16681/1984, Concentration 198.0 uM, Number of replicates 2.0, Standard deviation 0.06674981844803736 %) was 82.2%.

As for `CNC(=O)c1ccncc1NS(=O)(=O)c1ccc(Oc2ccccc2Cl)cc1`, the inhibition reads like this: (Thailand/16681/1984, Concentration 49.5 uM, Number of replicates 2.0, Standard deviation 3.023334340601001 %) -2.48%; (Thailand/16681/1984, Concentration 99.01 uM, Number of replicates 2.0, Standard deviation 3.20078374174672 %) -0.672%; (Thailand/16681/1984, Concentration 198.0 uM, Number of replicates 2.0, Standard deviation 2.339843576600017 %) 2.95%.

Take `CN1CCN(c2ccc(CCNc3ccccc3F)cc2)CC1`: the inhibition (Thailand/16681/1984, Concentration 49.5 uM, Number of replicates 2.0, Standard deviation 1.1725472419342977 %) was -4.52%; the inhibition (Thailand/16681/1984, Concentration 99.01 uM, Number of replicates 2.0, Standard deviation 1.0151129155310683 %) was -3.89%; the inhibition (Thailand/16681/1984, Concentration 198.0 uM, Number of replicates 2.0, Standard deviation 0.9851713728804441 %) was -1.99%.

Turning to `CNS(=O)(=O)c1ccc(CNCc2ccc(N3CCN(C)CC3)cc2)cc1`, the inhibition by setting is: (Thailand/16681/1984, Concentration 49.5 uM, Number of replicates 2.0, Standard deviation 0.2679515396874046 %) -1.41%; (Thailand/16681/1984, Concentration 99.01 uM, Number of replicates 2.0, Standard deviation 0.0046358372348345115 %) -0.423%; (Thailand/16681/1984, Concentration 198.0 uM, Number of replicates 2.0, Standard deviation 1.744466130987394 %) 0.949%.

Turning to `CC(C)(C)OC(=O)N1CCOC[C@H]1CNCc1nnc2ccccn12`, the inhibition is, setting by setting: (Thailand/16681/1984, Concentration 49.5 uM, Number of replicates 2.0, Standard deviation 3.6636813935617547 %) -2.66%; (Thailand/16681/1984, Concentration 99.01 uM, Number of replicates 2.0, Standard deviation 2.060655687099608 %) -2.48%; (Thailand/16681/1984, Concentration 198.0 uM, Number of replicates 2.0, Standard deviation 3.020799081222525 %) -1.72%.

In the case of `CC(C)Cn1cccc(C(=O)Nc2ccncc2)c1=O`, the inhibition worked out at 4.6% (Thailand/16681/1984, Concentration 49.5 uM, Number of replicates 2.0, Standard deviation 1.6949837288603 %); 8.75% (Thailand/16681/1984, Concentration 99.01 uM, Number of replicates 2.0, Standard deviation 0.80587134576346 %); 16% (Thailand/16681/1984, Concentration 198.0 uM, Number of replicates 2.0, Standard deviation 0.4281674737986559 %).

Take `Cc1cc(CO)c2cccc(Cc3ccccc3NC(=O)Cc3csc(Cc4ccccc4)n3)c2n1`: the inhibition was -0.54% (Thailand/16681/1984, Concentration 49.95 uM, Number of replicates 2.0, Standard deviation 1.2441700790071646 %) and 0.901% (Thailand/16681/1984, Concentration 99.9 uM, Number of replicates 2.0, Standard deviation 1.3300226430755788 %).

In the case of `O=Cc1ccc(N2CCC(C(=O)N3CCC(O)(c4ccc(Br)cc4)CC3)CC2)cc1`, the inhibition under setting [1] is 14.6%.

With `O=Cc1ccc(N2CCC(C(=O)NCc3cccc([N+](=O)[O-])c3)CC2)cc1`, the inhibition under setting [1] turned out to be 11%.

Turning to `NC(=O)c1ccc(Cl)c(NC(=O)C2CCN(c3ccc(C=O)cc3)CC2)c1`, under setting [1], the inhibition came to 13.8%.

For `Cc1cc(CO)c2cccc(Cc3cccc(NC(=O)Cc4cccc(CN)c4)c3)c2n1`, the inhibition was found to be 9.22% (Thailand/16681/1984, Concentration 49.95 uM, Number of replicates 2.0, Standard deviation 1.5571170041089204 %) and 20.8% (Thailand/16681/1984, Concentration 99.9 uM, Number of replicates 2.0, Standard deviation 3.140543082582705 %).

With `NCc1cccc(NC(=O)[C@@H](CO)NC(=O)OCc2ccccc2)c1`, the inhibition is -3.34% (Thailand/16681/1984, Concentration 49.5 uM, Number of replicates 2.0, Standard deviation 0.4735169770341957 %); -3.24% (Thailand/16681/1984, Concentration 99.01 uM, Number of replicates 2.0, Standard deviation 2.1222171442022573 %); -3.94% (Thailand/16681/1984, Concentration 198.0 uM, Number of replicates 2.0, Standard deviation 1.1527028197814282 %).

Take `CC(C)(C)[C@@H](NC(=O)OCc1ccccc1)C(=O)Nc1cccc(CN)c1`: the inhibition (Thailand/16681/1984, Concentration 49.5 uM, Number of replicates 2.0, Standard deviation 1.83793572376561 %) was -6.76%; the inhibition (Thailand/16681/1984, Concentration 99.01 uM, Number of replicates 2.0, Standard deviation 1.8206757463634287 %) was -7.66%; the inhibition (Thailand/16681/1984, Concentration 198.0 uM, Number of replicates 2.0, Standard deviation 1.2664180516369132 %) is -8.05%.

With `C[C@@H](NC(=O)OCc1ccccc1)C(=O)Nc1cccc(CN)c1`, the inhibition is, setting by setting: (Thailand/16681/1984, Concentration 49.5 uM, Number of replicates 2.0, Standard deviation 1.8366578313187596 %) -7.57%; (Thailand/16681/1984, Concentration 198.0 uM, Number of replicates 2.0, Standard deviation 1.0835833369227144 %) -9.56%.

In the case of `CC(C)C[C@@H](NC(=O)OCc1ccccc1)C(=O)Nc1cccc(CN)c1`, the inhibition (Thailand/16681/1984, Concentration 49.5 uM, Number of replicates 2.0, Standard deviation 3.1792600205617827 %) is -4.42%; the inhibition (Thailand/16681/1984, Concentration 99.01 uM, Number of replicates 2.0, Standard deviation 3.3347078817009965 %) is -3.69%; the inhibition (Thailand/16681/1984, Concentration 198.0 uM, Number of replicates 2.0, Standard deviation 3.065424880922284 %) was -2.71%.

In the case of `NCc1cccc(NC(=O)[C@@H](NC(=O)OCc2ccccc2)C2CCCCC2)c1`, the inhibition was -3.1% (Thailand/16681/1984, Concentration 49.5 uM, Number of replicates 2.0, Standard deviation 3.75421470496627 %); -1.76% (Thailand/16681/1984, Concentration 99.01 uM, Number of replicates 2.0, Standard deviation 3.4431804249233626 %); 79.9% (Thailand/16681/1984, Concentration 198.0 uM, Number of replicates 2.0, Standard deviation 6.458747607105988 %).

With `NCc1cccc(NC(=O)[C@@H](NC(=O)OCc2ccccc2)C(C2CCC2)C2CCC2)c1`, the inhibition is, setting by setting: (Thailand/16681/1984, Concentration 49.5 uM, Number of replicates 2.0, Standard deviation 1.0931409988329541 %) 0.575%; (Thailand/16681/1984, Concentration 99.01 uM, Number of replicates 2.0, Standard deviation 7.259842534821406 %) 21.9%; (Thailand/16681/1984, Concentration 198.0 uM, Number of replicates 2.0, Standard deviation 0.026391345013157583 %) 99.8%.
